Whole data set: some 68,000 sequences, median “fluorescence intensity (a.u.)” near 9,100, cut for the highest 2% near 16,000. The sample as a whole holds a higher share of the highest values than the screen did.

Chain of OsWRKY34 (Q0JBA9 entry or part of it): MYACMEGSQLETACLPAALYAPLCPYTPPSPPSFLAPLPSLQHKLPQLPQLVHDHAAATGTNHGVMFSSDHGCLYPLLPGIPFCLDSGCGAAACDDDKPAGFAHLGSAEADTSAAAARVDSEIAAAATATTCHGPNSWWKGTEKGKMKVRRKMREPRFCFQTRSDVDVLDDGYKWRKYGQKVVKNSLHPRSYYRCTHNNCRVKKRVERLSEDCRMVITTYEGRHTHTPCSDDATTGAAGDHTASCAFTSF

In the assay the target is OsWRKY34 (Oryza sativa, UniProt Q0JBA9 1-250). As to the kind of experiment: protein-binding microarray (RPBM); PBS, 2% BSA, 51.3 ng/ul salmon testes DNA, 50 uM zinc acetate, 200 nM TF, 25 C, 1 h; high values mean tight binding. Particulars: protein: recombinant; tags: N-terminal polyhistidine and DsRed monomer fusion (pET32a); label: CyDye5-dUTP incorporated in the synthesized complementary strand; 3' TTTTT single-stranded linker to array surface; dsDNA, one strand shown. The essentials:
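Transcription factors, each fused N-terminally to a polyhistidine tag and DsRed, were expressed in E. coli BL21-CodonPlus and purified on Ni–NTA. A custom Agilent array was made double-stranded by primer extension with Cy5-dUTP and blocked with 2% BSA. It was incubated with 200 nM protein in PBS, 2% BSA, salmon testes DNA and 50 µM zinc acetate at 25 °C for 1 h, then washed. The binding signal is per-feature fluorescence intensity (arbitrary units) read on an Axon 4000B scanner.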
In the case of “ATCCTGGACTATGGCTTTCTCTCGTAGCACGATTTTTCTTCGGAGTCACCTAGTGCAG”, the binding signal was 10600 fluorescence intensity (a.u.).

“GCCGAGGGCGCCGCCGGCGTCGTCCGAGCTGTGCCGCGCGCGGAGTCACCTAGTGCAG”: the binding signal is 8640 fluorescence intensity (a.u.).

With “GATGGATGGGGTGGGGACTGGGGATGGATGGAGGCGGCGGCGGAGTCACCTAGTGCAG”, the binding signal is 21300 fluorescence intensity (a.u.).

Take “CGTTGACTTTTTTAAATATGTTTGACCGTTTATGTTATTTCGGAGTCACCTAGTGCAG”: the binding signal is 44100 fluorescence intensity (a.u.).

As for “TAACATTGATTGTTATGTCACTTGTCTGTGGATCAACTCTCGGAGTCACCTAGTGCAG”, the binding signal is 9060 fluorescence intensity (a.u.).

With “AAGAAATCTTCCCTGTCCTACCTTTTCTTCTCACTGTATGCGGAGTCACCTAGTGCAG”, the binding signal was 8860 fluorescence intensity (a.u.).

In the case of “CTCTCTTCTTCTTCCTCGCTTTGCTTGGGTTGGGTTGGAGCGGAGTCACCTAGTGCAG”, the binding signal was 14800 fluorescence intensity (a.u.).

As for “GTGGTGGCGGTGGAGGTGGAGGTGGAGGCGCCGTGGTGCGCGGAGTCACCTAGTGCAG”, the binding signal was 12600 fluorescence intensity (a.u.).

As for “ATTTTCTTTAAGAGATGTTCTTGTCTGTTGTCAGGTTTGTCGGAGTCACCTAGTGCAG”, the binding signal was 9670 fluorescence intensity (a.u.).

Consider “ATCTGTATCTTTGTTTATTTTTTTTATTTTTCTCCCATTTCGGAGTCACCTAGTGCAG”, for which the binding signal is 10600 fluorescence intensity (a.u.).

Consider “GGGGAGGGAAGGGATGGATCGGATGCGGGTTCGGGCGGTTCGGAGTCACCTAGTGCAG”, for which the binding signal is 8910 fluorescence intensity (a.u.).

With “ATTTTCCTTGTTTTGATGTTTTCTGGTTGGGGAAGGGTTACGGAGTCACCTAGTGCAG”, the binding signal is 24600 fluorescence intensity (a.u.).

As to “TGTTGTTTTGGTCTACAGTTGTCTTTTGAGTTGTTGTATTCGGAGTCACCTAGTGCAG”, the binding signal was 12200 fluorescence intensity (a.u.).

On to “CGGGCGGCGGGTGCGGACTGCGGAGGAGGCTGGCGGGGCACGGAGTCACCTAGTGCAG”, for which the binding signal was 8630 fluorescence intensity (a.u.).

Turning to “GAATTTTGCTTTGGTTCAACCTTTTTTCTCTTCTTTCTCTCGGAGTCACCTAGTGCAG”, the binding signal is 9740 fluorescence intensity (a.u.).

For the sequence “AATGTGGGAGAAGGGGAGGAGAGAGGGGAGGGGAGGGGACCGGAGTCACCTAGTGCAG”, the binding signal is 16500 fluorescence intensity (a.u.).

As for “GGACCATCTCCGCCGCCGCCGCTGCCATCACTTCGTCCTCCGGAGTCACCTAGTGCAG”, the binding signal was 17600 fluorescence intensity (a.u.).

Consider “CCCCAAAATACTCGACGCTGAACTTTCCCATCAGCTAGTACGGAGTCACCTAGTGCAG”, for which the binding signal is 8280 fluorescence intensity (a.u.).

Take “CGTCTTAGTTACCCTTCTACTCCTATCGCTCGATCGCCTCCGGAGTCACCTAGTGCAG”: the binding signal was 8380 fluorescence intensity (a.u.).

Consider “CCATTAGTAAGTTCTCTCGTGGCCCAATACTCTCTTGATGCGGAGTCACCTAGTGCAG”, for which the binding signal was 8840 fluorescence intensity (a.u.).

In the case of “CCTCGCTCTCCATGGTGGTGGTGGTGGTCAGGTGGTGGGGCGGAGTCACCTAGTGCAG”, the binding signal is 18800 fluorescence intensity (a.u.).

Turning to “TTTTGACTTTCTCTTACACTGTTTGACCATTTATCTTATTCGGAGTCACCTAGTGCAG”, the binding signal is 14000 fluorescence intensity (a.u.).

For the sequence “CGCGCCGCCCGCCGTCCCCATGCCACCGCGCTGCCCGCCGCGGAGTCACCTAGTGCAG”, the binding signal is 10200 fluorescence intensity (a.u.).

Turning to “TTGACCAACGTTTAACCATTCGTTTCATTTAATTTTTTTTCGGAGTCACCTAGTGCAG”, the binding signal is 10800 fluorescence intensity (a.u.).

“TGCCAAAGCTCTATCCATTTTGCCTCTACTCAATCGTCCACGGAGTCACCTAGTGCAG”: the binding signal is 10200 fluorescence intensity (a.u.).

For “AAATTAACCACACTCGCGCCGCCATTCTCTTCTTCTTCTTCGGAGTCACCTAGTGCAG”, the binding signal was 20600 fluorescence intensity (a.u.).

Take “TCGGATACGAGTTTGATTCTCATCCTCCTTCATTTATATTCGGAGTCACCTAGTGCAG”: the binding signal was 8320 fluorescence intensity (a.u.).

On to “TCCGGTTGTTTGCCGTGGCACTTCCTTTCTCCCTATTGGCCGGAGTCACCTAGTGCAG”, for which the binding signal was 8260 fluorescence intensity (a.u.).

For “TATATTTTAATATTTTAATGTATGACGTCGTTGACTTTTTCGGAGTCACCTAGTGCAG”, the binding signal is 13800 fluorescence intensity (a.u.).

For “TCCTCTGGCTTTCTTTTCCCATTTCGTCTCTTGTTTGTTTCGGAGTCACCTAGTGCAG”, the binding signal was 9160 fluorescence intensity (a.u.).

Take “GGACGGAGGGGCGGGGTGCGACGCGGACGGCGGCGGCGGGCGGAGTCACCTAGTGCAG”: the binding signal is 13500 fluorescence intensity (a.u.).

With “CGCGCCCTCCTCCGCCGCCGCTCGCCGCCGTTCGTCTCCGCGGAGTCACCTAGTGCAG”, the binding signal was 9840 fluorescence intensity (a.u.).

Take “ATGTCATGTCATGTCGCATATCTCCCATGTCTTGGCACGACGGAGTCACCTAGTGCAG”: the binding signal is 9540 fluorescence intensity (a.u.).

With “TACCTGTTTGTTTTTAAGTTCAGATATTATATTACGTAACCGGAGTCACCTAGTGCAG”, the binding signal is 8930 fluorescence intensity (a.u.).

In the case of “CCGCGCATTTTTTTGGTTCGAAATTCCTTTGCTAAGCAAACGGAGTCACCTAGTGCAG”, the binding signal is 8380 fluorescence intensity (a.u.).

Take “GGACCGTTCACTAACCCCGTAACCGTGTCGCGCGCGCAACCGGAGTCACCTAGTGCAG”: the binding signal was 9590 fluorescence intensity (a.u.).

Consider “TTCTCTGTTTCTTCTGCCTTCACCACCTGCTCCACATTTTCGGAGTCACCTAGTGCAG”, for which the binding signal was 10900 fluorescence intensity (a.u.).

For the sequence “ACTCTCTCTCTCTCTCTGCTTCTTCTTGTGTTGTGCTTGTCGGAGTCACCTAGTGCAG”, the binding signal was 9800 fluorescence intensity (a.u.).

Consider “GCCATTCCACATCAGTCCGTGCCGCTCTCTGCCCATTCTCCGGAGTCACCTAGTGCAG”, for which the binding signal was 18900 fluorescence intensity (a.u.).

For “GAACAACAACATGCCGCACGTGCGTATATATATATATATCCGGAGTCACCTAGTGCAG”, the binding signal is 10800 fluorescence intensity (a.u.).

Take “GTGCTGGAGGGAGGGAACGGGGAACGTGGCAACTGACACGCGGAGTCACCTAGTGCAG”: the binding signal is 9030 fluorescence intensity (a.u.).

As to “AAGTGGGTGAGTCCAATAGGTGTGCACGTGAGGGGAGGGGCGGAGTCACCTAGTGCAG”, the binding signal was 10500 fluorescence intensity (a.u.).

With “TTAAGGGCATGTTTAGTTCTCAAACAAAATTTTCTAGCTGCGGAGTCACCTAGTGCAG”, the binding signal was 8270 fluorescence intensity (a.u.).

As for “TTCTTCTTCTGCCATTCCATCCATCCACCGCCGCCTCCGCCGGAGTCACCTAGTGCAG”, the binding signal was 8380 fluorescence intensity (a.u.).

Turning to “GCGGCGCGGTGCGCTCGGGTGGGGCCGGTCGACGTCTGCACGGAGTCACCTAGTGCAG”, the binding signal was 8120 fluorescence intensity (a.u.).

Take “TCCTACCTACAGCTATAGCTGCGTGCCGGGGTTGGGGCTGCGGAGTCACCTAGTGCAG”: the binding signal was 8750 fluorescence intensity (a.u.).

Regarding “CCACACTTGCCCGCTACCCACTCTGATCTATCTCCACTGTCGGAGTCACCTAGTGCAG”, the binding signal is 9630 fluorescence intensity (a.u.).

“CCTGCTATTGTACCTGCTCTAAGCCAGCTATAACCATATACGGAGTCACCTAGTGCAG”: the binding signal is 8170 fluorescence intensity (a.u.).

With “TACTATTTTTTTCTATAACTATTTATGTCACATGTAAATACGGAGTCACCTAGTGCAG”, the binding signal was 8300 fluorescence intensity (a.u.).

Consider “CGTCTCCTCTCTCTCTCTCTCTCTCTCTCGCCTCCGCTTCCGGAGTCACCTAGTGCAG”, for which the binding signal is 8240 fluorescence intensity (a.u.).

As to “TTGCTTTTGTGTTCGGTTTTTCTATTTTTTCTATTTTCTTCGGAGTCACCTAGTGCAG”, the binding signal was 13700 fluorescence intensity (a.u.).

Regarding “TTTGCTCCACACCACACAACACACATTGTACGGCGTTGCTCGGAGTCACCTAGTGCAG”, the binding signal was 8210 fluorescence intensity (a.u.).

For the sequence “CCTATTTTTGATGTTCCGGATTTTTTCTTTGCGGCCAAAACGGAGTCACCTAGTGCAG”, the binding signal is 11700 fluorescence intensity (a.u.).

As for “TGTGTACTATTTTTTCTACCGTTGGATACAAATATGAGGGCGGAGTCACCTAGTGCAG”, the binding signal is 8510 fluorescence intensity (a.u.).

For the origin of these results see article PMC7819943, “Rice protein-binding microarrays: a tool to detect cis-acting elements near promoter regions in rice”.
